The record followed here is PubChem BioAssay (NCI).

The panel holds about 83,000 compounds, 20% with a hit somewhere; the sample as a whole holds those more often.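 Growth was measured after 48 h exposure to one concentration of compound in 96-well plates. Values under 10 count as active.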 Values without a mark were called inactive. The source made the active and inactive calls.

Some test systems named below: DU-145 prostate; K-562 leukemia; MALME-3M melanoma; MDA-MB-231 breast; RXF 393 renal; SF-268 CNS; SF-295 CNS; SF-539 CNS; UACC-257 melanoma; M14 melanoma; HCT-15 colon; HT29 colon; SNB-75 CNS; SNB-19 CNS; U251 CNS; PC-3 prostate; SK-MEL-5 melanoma; UACC-62 melanoma; LOX IMVI melanoma; SK-MEL-28 melanoma.
What all share (assay): NCI-60 one-dose screen, 48 h (100 = growth as untreated, 0 = no growth, -100 = all killed)
Holding throughout (conditions): 10 µM unless noted

`Cc1c(Cl)cccc1C(=O)Nc1nc2c(s1)CN(C(=O)c1ccc(C(F)(F)F)cc1)CC2`: the growth is 15.7% in the experiment on DU-145 prostate; 10.3% with K-562 leukemia; 44.6% with MALME-3M melanoma; 34.4% with MDA-MB-231 breast; 21.9% in the experiment with RXF 393 renal; 38.4% with SF-268 CNS. The growth with SF-295 CNS is 25.1%; with SF-539 CNS, -24.5% (active); in the experiment on UACC-257 melanoma, 63.7%; with M14 melanoma, 10.2%; in the experiment with HCT-15 colon, 15%; in the experiment with HT29 colon it was 1.63% (active). Moreover, the growth with SNB-75 CNS was 6.65% (active); with SNB-19 CNS it was 34.6%; in the experiment on U251 CNS, 17.7%; with PC-3 prostate, 7.45% (active); with SK-MEL-5 melanoma, 8.01% (active); with UACC-62 melanoma, 37.6%. Also, the values for the growth in the experiment with LOX IMVI melanoma and with SK-MEL-28 melanoma were 20.2% and 59.1%, respectively.

Take `COc1cccc(CCNc2ncnc3c2ncn3Cc2nnc3c4ccccc4c(Cl)nn23)c1`: the growth in the experiment with DU-145 prostate was 50.5%; in the experiment on K-562 leukemia, 61.4%; with MALME-3M melanoma it was 55.8%; in the experiment with MDA-MB-231 breast it was 46.3%; with RXF 393 renal, 48.7%; with SF-268 CNS it was 49.4%. In addition, the growth is 89.9% in the experiment with SF-295 CNS; 72.6% with SF-539 CNS; 59.5% in the experiment on UACC-257 melanoma; 32.2% in the experiment on M14 melanoma; 45.2% in the experiment with HCT-15 colon; 81.7% in the experiment on HT29 colon. Also, the growth in the experiment on SNB-75 CNS is 50.5%; in the experiment on SNB-19 CNS it was 74.4%; with U251 CNS, 50.7%; in the experiment on PC-3 prostate, 59.5%; with SK-MEL-5 melanoma it was 77.1%; in the experiment with UACC-62 melanoma it was 32.9%. The growth in the experiment on LOX IMVI melanoma was 8.78% (active); in the experiment with SK-MEL-28 melanoma it was 71.6%.

With `COC(=O)N1CC(Oc2ccccn2)C2CC1c1ccccc1O2` (stereo not given), the growth in the experiment with DU-145 prostate is 115%; in the experiment on K-562 leukemia, 114%; in the experiment with MALME-3M melanoma, 104%; in the experiment with MDA-MB-231 breast, 89.7%; in the experiment with RXF 393 renal, 95.1%; in the experiment with SF-268 CNS it was 102%. For the same compound, the growth in the experiment on SF-295 CNS is 104%; with SF-539 CNS, 99.4%; in the experiment on UACC-257 melanoma it was 88%; with M14 melanoma, 102%; with HCT-15 colon, 98.8%; with HT29 colon, 103%. In addition, the growth with SNB-75 CNS is 98.7%; in the experiment with SNB-19 CNS, 94.5%; with U251 CNS, 104%; in the experiment on PC-3 prostate, 94.4%; in the experiment on SK-MEL-5 melanoma, 99.4%; in the experiment on UACC-62 melanoma, 89.5%. Moreover, the results for the growth in the experiment with LOX IMVI melanoma and with SK-MEL-28 melanoma were 96.8% and 94.8%, respectively.

Take `CN(Cc1cc(Br)cc(Br)c1O)Cc1cc(Br)cc(Br)c1O`: the growth in the experiment with DU-145 prostate is 54.8%; with K-562 leukemia, 21.3%; with MALME-3M melanoma, 73.2%; with MDA-MB-231 breast, 39.6%; in the experiment on RXF 393 renal it was 55.4%; in the experiment on SF-268 CNS, 45.3%. Moreover, the growth was 32.1% in the experiment with SF-295 CNS; 39.5% in the experiment with SF-539 CNS; 46.8% in the experiment on UACC-257 melanoma; 37.3% in the experiment with M14 melanoma; 22.2% in the experiment with HCT-15 colon; 32.9% with HT29 colon. Also, the growth is 61.5% with SNB-75 CNS; 40.5% with SNB-19 CNS; 32.8% in the experiment with U251 CNS; 39.5% in the experiment on PC-3 prostate; 3.66% (active) in the experiment on SK-MEL-5 melanoma; 18.8% in the experiment with UACC-62 melanoma. Besides, the figures for the growth in the experiment on LOX IMVI melanoma and in the experiment on SK-MEL-28 melanoma were 34.6% and 74%, respectively.

Regarding `CC1CCN(C(=O)CCCl)c2ccccc21` (stereo not given), the growth in the experiment on DU-145 prostate is 113%; in the experiment on K-562 leukemia it was 147%; with MALME-3M melanoma, 121%; in the experiment on MDA-MB-231 breast, 85.4%; with RXF 393 renal it was 123%; with SF-268 CNS, 99.7%. Besides, the growth is 160% in the experiment with SF-295 CNS; 126% in the experiment with SF-539 CNS; 94.2% with UACC-257 melanoma; 95.4% in the experiment on M14 melanoma; 102% with HCT-15 colon; 102% with HT29 colon. For the same compound, the growth with SNB-75 CNS is 87.9%; in the experiment with SNB-19 CNS, 96.7%; with U251 CNS, 102%; with PC-3 prostate, 103%; in the experiment with SK-MEL-5 melanoma, 104%; with UACC-62 melanoma, 89.7%. Also, the values for the growth with LOX IMVI melanoma and with SK-MEL-28 melanoma were 91% and 109%, respectively.

For the compound `CCN1C(=O)N(CC)C2C1NN=c1s/c(=C\c3ccc[nH]3)c(=O)n12` (stereo not given), the growth with DU-145 prostate is -11.9% (active); in the experiment on K-562 leukemia, 10.2%; in the experiment on MALME-3M melanoma, 34.5%; in the experiment with MDA-MB-231 breast it was 30.6%; in the experiment on RXF 393 renal, -26.6% (active); in the experiment on SF-268 CNS it was 44.6%. Moreover, the growth was 12.4% with SF-295 CNS; -21.5% (active) in the experiment with SF-539 CNS; 46.7% in the experiment with UACC-257 melanoma; -5.38% (active) with M14 melanoma; 24.4% with HCT-15 colon; -10.4% (active) in the experiment on HT29 colon. The growth in the experiment with SNB-75 CNS was -23.6% (active); in the experiment on SNB-19 CNS, 24.9%; in the experiment on U251 CNS it was 9.08% (active); with PC-3 prostate, 19.6%; with SK-MEL-5 melanoma it was 30%; with UACC-62 melanoma, 25.7%. In addition, the results for the growth in the experiment with LOX IMVI melanoma and in the experiment with SK-MEL-28 melanoma were 43% and 46%, respectively.

As for `COc1ccc(Nc2ncccc2/C=C/C(=O)c2cc(OC)c(OC)c(OC)c2)cc1`, the growth in the experiment with DU-145 prostate is 6.98% (active); in the experiment with K-562 leukemia, -26.3% (active); in the experiment with MALME-3M melanoma, -5.45% (active); with MDA-MB-231 breast it was 17.3%; in the experiment with RXF 393 renal it was -61% (active); in the experiment with SF-268 CNS it was -33.2% (active). In addition, the growth in the experiment on SF-295 CNS was 17%; in the experiment on SF-539 CNS, -51.1% (active); with UACC-257 melanoma, -89.7% (active); in the experiment on M14 melanoma, -53.4% (active); in the experiment with HCT-15 colon, -57.2% (active); in the experiment with HT29 colon, -66.8% (active). The growth was 21.4% with SNB-75 CNS; 33.4% with SNB-19 CNS; -95.8% (active) in the experiment with U251 CNS; -15.1% (active) with PC-3 prostate; -25.8% (active) in the experiment on SK-MEL-5 melanoma; -24% (active) with UACC-62 melanoma. In addition, the values for the growth with LOX IMVI melanoma and in the experiment on SK-MEL-28 melanoma were -63.6% (active) and -77% (active), respectively.

Turning to `C=Cc1cnc(Nc2ccc(OC)cc2)nc1NCCCNC(=O)C1CCC1`, the growth in the experiment on DU-145 prostate is 46.3%; in the experiment on K-562 leukemia it was 34.3%; with MALME-3M melanoma, 52.5%; with MDA-MB-231 breast it was -6.62% (active); with RXF 393 renal, -1.29% (active); in the experiment with SF-268 CNS it was 28.5%. In addition, the growth is 59.6% with SF-295 CNS; 22% in the experiment with SF-539 CNS; 70.5% in the experiment with UACC-257 melanoma; 46.8% with M14 melanoma; 35.7% in the experiment on HCT-15 colon; 8.04% (active) with HT29 colon. Besides, the growth with SNB-75 CNS was -5.11% (active); in the experiment with SNB-19 CNS, 57.5%; with U251 CNS, 29%; in the experiment on PC-3 prostate, 64.2%; in the experiment on SK-MEL-5 melanoma, 37.5%; with UACC-62 melanoma, 82.3%. Further, the growth in the experiment on LOX IMVI melanoma is 20.4%; with SK-MEL-28 melanoma, 80.3%.
